Source: PubChem BioAssay
Activity calls are given as the source filed them.

What was measured:
Albumin (Bos taurus) = Albumin (Bos taurus) (UniProt P02769); assay: compounds binding labelled BSA control protein – biochemical, small-molecule microarray, Alexa647 label, 635/667 nm fluorescence, artefact control for SMM control protein annotation, profiling panel (AID 1118); settings: BSA-A647 binding, fluorescence 635 nm, higher = more signal;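 further: score merges 667 nm emission intensity and signal-to-noise per printed compound spot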
[1] = probe aXIP binding to arrayed compounds – biochemical, NeuroSMM set, 635/667 nm fluorescence, primary screen (AID 1119); settings: small-molecule microarray, higher = more signal, called active from +8 up or from −8 down;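 further: probe is the protein aXip251-270 applied at 1 µg/mL to compound-printed slides; binding of probe to printed compounds measured as 667 nm fluorescence plus signal to noise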
[2] = probe aNOTCH3 binding on compound microarray – biochemical, small-molecule microarray, 635/667 nm fluorescence, primary screen (AID 1120); settings: higher = more signal;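 further: probe is a biotin-tagged antibody raised against NOTCH3 rather than NOTCH3 protein; score merges spot fluorescence near 667 nm with spot signal to noise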
[3] = probe aNOTCH2 binding on compound microarray – biochemical, small-molecule microarray, 635/667 nm fluorescence, primary screen (AID 1121); settings: higher = more signal;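 further: score merges feature fluorescence read at 667 nm with its signal to noise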
[4] = biological target: Carbonic anhydrase 2 (Homo sapiens) (UniProt P00918); assay: compounds binding carbonic anhydrase 2 – biochemical, small-molecule microarray, Alexa647-labelled CAII, profiling panel (AID 1122); settings: CAII-A647 binding fluorescence, higher = more signal
[5] = COS7 lysate on small-molecule microarray, probe aHis, 635 nm (AID 1123); settings: COS7 cell lysate, fluorescence, higher = more signal;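 further: z-score combines 667nm fluorescence intensity with signal-to-noise per printed compound spot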
[6] = probe aLAP1 signal on lysate-treated microarray – cell lysate, small-molecule microarray, COS7 lysate, primary screen (AID 1124); settings: probe aLAP1, fluorescence, higher = more signal;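 further: lysate comes from COS7 cells expressing LAP1 and is applied at 0.3 µg/mL; score merges spot fluorescence near 667 nm with signal-to-noise over triplicate slides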
Sam68 (KHDRBS1) = assay: compounds binding KHDRBS1 protein – biochemical, small-molecule microarray, 635 nm fluorescence, primary screen (AID 1125); settings: higher = more signal;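 further: score merges 667 nm channel intensity with signal to noise over triplicate slides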
[7] = tested on: Chordin-like protein 2 (CHRDL2); assay: compounds binding chordin-like 2 – biochemical, small-molecule microarray, 635 nm fluorescence, primary screen (AID 1126); settings: fluorescence 635 nm, higher = more signal;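 further: printed compound slides probed with Chrdl2 protein at 4 µg/mL for 1 h at 4 C; score merges 667 nm emission intensity with signal to noise over three replicate slides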
[8] = biological target: Concanavalin-A (Canavalia ensiformis) (UniProt P02866); assay: compounds binding concanavalin A lectin – biochemical, small-molecule microarray, Alexa647 label, 635 nm, artefact control for SMM control protein annotation, primary screen (AID 1127); settings: ConA-A647 binding fluorescence, higher = more signal;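 further: z combines 667 nm emission intensity with signal-to-noise across three replicate slides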
Sequence of Concanavalin-A (Canavalia ensiformis) (P02866 whole entry, looked up): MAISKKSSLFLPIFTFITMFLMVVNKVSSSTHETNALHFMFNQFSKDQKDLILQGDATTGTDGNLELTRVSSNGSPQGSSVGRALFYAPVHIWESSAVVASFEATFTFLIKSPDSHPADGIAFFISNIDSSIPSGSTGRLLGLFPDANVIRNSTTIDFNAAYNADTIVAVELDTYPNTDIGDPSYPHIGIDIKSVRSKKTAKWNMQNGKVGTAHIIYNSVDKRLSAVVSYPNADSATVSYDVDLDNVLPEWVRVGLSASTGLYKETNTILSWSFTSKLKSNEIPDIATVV

Sequence of Albumin (Bos taurus) (P02769 whole entry, looked up): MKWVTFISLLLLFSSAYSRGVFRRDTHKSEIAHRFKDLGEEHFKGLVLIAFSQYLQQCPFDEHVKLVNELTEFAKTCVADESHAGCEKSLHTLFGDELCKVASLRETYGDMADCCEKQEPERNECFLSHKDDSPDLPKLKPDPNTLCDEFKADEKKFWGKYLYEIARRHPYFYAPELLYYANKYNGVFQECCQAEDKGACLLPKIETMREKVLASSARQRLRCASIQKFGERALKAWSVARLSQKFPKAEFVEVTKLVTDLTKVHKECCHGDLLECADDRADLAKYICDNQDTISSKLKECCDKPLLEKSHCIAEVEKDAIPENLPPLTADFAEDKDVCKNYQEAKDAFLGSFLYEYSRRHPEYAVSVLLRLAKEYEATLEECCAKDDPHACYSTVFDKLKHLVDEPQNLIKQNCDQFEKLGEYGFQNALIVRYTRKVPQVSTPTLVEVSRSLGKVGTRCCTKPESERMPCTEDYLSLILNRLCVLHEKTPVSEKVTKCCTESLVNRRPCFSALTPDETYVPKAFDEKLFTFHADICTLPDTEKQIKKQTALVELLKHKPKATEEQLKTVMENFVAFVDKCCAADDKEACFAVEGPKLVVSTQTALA

Structure (SMILES) | composite z-score (Albumin (Bos taurus)) | composite Z-score [1] | composite z-score [2] | composite z-score [3] | composite z-score [4] | composite z-score [5] | composite z-score [6] | composite z-score (Sam68 (KHDRBS1)) | composite z-score [7] | composite z-score [8]
CCOC(=O)C1=CC[C@@H](c2ccccc2)N(S(=O)(=O)c2ccc(C)cc2)[C@H]1c1ccc(C#N)cc1 | 0.801 | 0.662 (inactive) | 0.116 | -0.0158 | 0.356 | 1.56 | 0.791 | 1.33 | -1.25 | 1.12
Cc1ccccc1/C=C/C=O | -0.699 | -0.0934 (inactive) | -0.19 | -0.171 | -0.293 | -0.256 | -0.298 | -1.35 | -0.56 | -0.485
O=C(NCCN1CCOCC1)[C@@H]1c2ccccc2C(=O)N(Cc2cc(F)cc(C(F)(F)F)c2)[C@H]1c1ccc(CO)cc1 | -0.265 | -0.543 (inactive) | 0.49 | -0.222 | 0.724 | 2.53 | -0.062 | 0.463 | -1.55 | -0.287
O=C1OCC=C[C@H]2OC34C=CCN(c5ccc6ccccc6c5)C(=O)[C@H]3N(CCO)C(=O)[C@@H]4[C@@H]12 (stereo not given in full) | -0.855 | 0.138 (inactive) | -0.172 | -0.115 | 0.804 | 0.174 | -0.532 | -0.873 | -2.08 | -0.681
C=C(COC)/C(=C/C[C@H](OC(C)=O)c1ccccc1OCCO)c1cnc2ccccc2c1 | 0.185 | 0.115 (inactive) | -0.0044 | -0.14 | 0.648 | 0.649 | -0.186 | 1.06 | 1 | 0.49
[N-]=[N+]=NCc1ccccc1C[C@@]1(C(=O)NCc2ccccc2)N=C(c2ccc(OCCCO)cc2)O[C@@H]1c1ccccc1CN=[N+]=[N-] | 0.684 | 0.936 (inactive) | 0.328 | 0.273 | 0.669 | 2.21 | 0.745 | 1.3 | -0.106 | 1
O=C1c2ccccc2[C@](Cc2ccccc2I)(C(=O)O)[C@H](c2ccc(CO)cc2)N1Cc1ccccc1C(F)(F)F | 0.449 | -0.249 (inactive) | -0.0647 | -0.106 | 0.583 | 1.91 | 1.77 | 0.431 | -0.697 | 0.918
Cc1cccc(/C=C/C=O)c1 | 0.92 | -0.77 (inactive) | -0.139 | -0.104 | -0.0363 | 0.93 | 0.364 | 0.339 | -0.058 | 0.786
C#C[C@H](O[Si](C#CCCCCCC)(C(C)C)C(C)C)c1ccccc1 | -0.22 | 0.364 (inactive) | -0.22 | -0.155 | 0.342 | 0.43 | -0.281 | 0.524 | -0.0786 | -0.0042
CCCCCN1CC=CC23O[C@@H]4C=CCCOC(=O)C4[C@H]2C(=O)N(CCCO)[C@@H]3C1=O (stereo not given in full) | 0.538 | 0.33 (inactive) | -0.157 | -0.155 | 0.343 | -0.0684 | 0.0581 | -0.0504 | -0.277 | 0.121
C[C@]1(C(=O)NCC(F)(F)F)c2ccccc2C(=O)N(Cc2cc(F)cc(C(F)(F)F)c2)[C@H]1c1ccc(CO)cc1 | -0.385 | -0.191 (inactive) | -0.198 | -0.135 | 0.694 | 2.18 | 0.87 | 1.11 | -0.115 | 0.247
CN(C)CCCC[C@@H]1NC(=O)[C@@H]2C[C@H](C(=O)NCCCCCN)[C@H](c3ccc(O)cc3)N2C1=O | 0.932 | 0.351 (inactive) | 0.0229 | -0.0478 | 0.462 | 0.984 | 0.443 | 1 | -1.76 | 1.1
CC(=O)NCCCC[C@@H]1NC(=O)[C@@H]2C[C@H](C(=O)NCc3ccc(F)cc3)[C@H](c3ccc(O)cc3)N2C1=O | -1.25 | 0.15 (inactive) | -0.0391 | -0.153 | 0.715 | 1.79 | 0.453 | 1.02 | 0.526 | 1.15
O=C1O[C@@H](c2ccccc2)[C@@H](c2ccccc2)N2[C@@H](c3ccccc3OCCO)[C@]3(C(=O)Nc4ccc(C#CC5(O)CCCCCC5)cc43)[C@@H](C(=O)NC[C@H](O)c3ccccc3)[C@H]12 | 0.644 | 1.17 (inactive) | 0.638 | 0.0062 | 0.244 | 2.29 | 0.146 | 1 | -0.134 | 0.622
COc1cc2c(cc1O)C(c1ccc(CN3CCCC3)cc1)N(Cc1sc3ccccc3c1Cl)CC2 (stereo not given) | -0.185 | 0.0786 (inactive) | 0.0394 | -0.0861 | 0.752 | 0.415 | 0.179 | -0.209 | 1.05 | 1.11
C=C(CCCC)/C(=C/C[C@@H](OC(=O)c1ccncc1)c1ccc(CO)o1)c1cc(C(=O)OC)ccc1OC | 0.662 | 0.421 (inactive) | 0.0897 | -0.0349 | 0.709 | 1.46 | 0.924 | 1.3 | 0.422 | 1.15
CN(C)CCCC[C@@H]1NC(=O)[C@H]2C[C@@H](C(=O)NCCCCCNC(=O)CS)[C@@H](c3ccc(O)cc3)N2C1=O | 0.74 | 0.157 (inactive) | -0.374 | -0.127 | -0.204 | 0.268 | -0.733 | -1.38 | -0.688 | 0.734
